MLLE-PAM2 inh: blocks PAM2 peptide binding to the PABP1 MLLE domain; actives 0.36% (n = 360,000); P11940; GST-MLLE / FITC-PAM2 fluorescence polarization; inhibition, % at 20 µM; in the data active means inhibition above about 35%, passing the limit was not always enough;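 further: plate controls were DMSO wells with GST-MLLE for no effect and wells lacking GST-MLLE protein for full effect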
PABP FP inh: blocks human PABP binding to poly(A) RNA. P11940. calls only at 35 µM. actives 1% (n = 290,000). AID 2014. fluorescence polarization;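 further: calls also rest on retests at 20 µM and on dose response follow-up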
eIF4E-4G inh: eIF4E/eIF4G interaction inhibition in translation initiation; inhibition, % at 21.7 µM; actives 0.37% (n = 220,000); TR-FRET eIF4E-eIF4GI(517-606) binding, 2 h; P63073+Q04637; AID 782;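 active means inhibition above about 30%, limit read from the data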;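 further: 0% = full FRET control wells and 100% = background wells lacking eIF4GI fragment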
eIF4H inh: inhibitors of RNA binding by human eIF4H | Q15056 | eIF4H fluorescence polarization binding assay | inhibition, % at 35 µM | actives 0.94% (n = 290,000) | AID 2012;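 further: calls also rest on retests at 20 µM and on dose response follow-up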
PERK inhibitor: human PERK inhibition, primary cell-based screen. inhibition, % at 5.6 µM. CHO PERK-DD fusion, SEAP luminescence translation reporter. actives 0.17% (n = 220,000). AID 1416;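 active means inhibition above the mean inhibition of all tested compounds plus 3 SD, set separately per screening campaign, cut at about 2.9% in these data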;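 further: PERK kinase domain activated by AP20187 dimerizer at 100 nM; 0% = DMSO with dimerizer and 100% = rapamycin at 8.4 µM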
Target sequence (Q9NZJ5 whole entry, looked up, the tested form may be a part): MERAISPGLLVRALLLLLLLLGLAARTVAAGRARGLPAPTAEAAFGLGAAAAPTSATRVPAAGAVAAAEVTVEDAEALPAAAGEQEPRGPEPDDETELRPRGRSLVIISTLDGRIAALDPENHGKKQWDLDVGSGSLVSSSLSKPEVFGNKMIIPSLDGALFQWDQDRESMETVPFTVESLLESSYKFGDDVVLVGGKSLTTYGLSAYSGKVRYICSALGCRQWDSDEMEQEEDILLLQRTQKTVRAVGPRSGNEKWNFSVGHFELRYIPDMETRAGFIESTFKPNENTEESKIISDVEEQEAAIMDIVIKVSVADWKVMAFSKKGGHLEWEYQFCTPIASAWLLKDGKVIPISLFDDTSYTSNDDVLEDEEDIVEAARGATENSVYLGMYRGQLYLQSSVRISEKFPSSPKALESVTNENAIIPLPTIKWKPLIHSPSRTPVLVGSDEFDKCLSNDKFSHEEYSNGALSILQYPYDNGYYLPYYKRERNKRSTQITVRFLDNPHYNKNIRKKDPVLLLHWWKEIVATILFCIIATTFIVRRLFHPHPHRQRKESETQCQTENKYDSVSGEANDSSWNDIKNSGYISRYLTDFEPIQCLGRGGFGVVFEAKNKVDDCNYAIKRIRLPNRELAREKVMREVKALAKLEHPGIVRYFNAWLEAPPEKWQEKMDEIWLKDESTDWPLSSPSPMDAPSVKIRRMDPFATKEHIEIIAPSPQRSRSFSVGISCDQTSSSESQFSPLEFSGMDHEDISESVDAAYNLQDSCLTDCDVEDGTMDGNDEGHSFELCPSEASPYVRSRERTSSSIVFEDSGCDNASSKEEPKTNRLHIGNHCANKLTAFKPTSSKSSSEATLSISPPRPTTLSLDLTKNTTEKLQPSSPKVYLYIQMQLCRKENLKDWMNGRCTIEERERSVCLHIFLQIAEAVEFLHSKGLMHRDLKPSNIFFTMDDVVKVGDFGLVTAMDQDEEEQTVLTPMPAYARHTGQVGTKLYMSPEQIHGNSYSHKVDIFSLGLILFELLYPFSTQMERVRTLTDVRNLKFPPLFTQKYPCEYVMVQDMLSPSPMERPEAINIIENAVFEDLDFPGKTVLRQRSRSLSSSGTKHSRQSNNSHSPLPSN
Numbers without * were called inactive; i = inactive; ? = inconclusive; / = no result shown; + = active, no number; [ ] = remark or other dose. Shown are actives, neighbours in structure and some others; about 1.6% of the full set was active somewhere. Unless noted, how the calls were made is not given here.

SMILES	MLLE-PAM2 inh	PABP FP inh	eIF4E-4G inh	eIF4H inh	PERK inhibitor
N#Cc1ccc(/C=C/C(=O)c2ccco2)cc1	-109	i	2	11	1
CS/C(Nc1cc(Cl)ccc1Cl)=C(/C#N)C(=O)c1ccco1	2	i	6	-1	2
OC[C@H]1O[C@@H](n2cnc3c(Nc4ccccc4)ncnc32)[C@H](O)[C@@H]1O	3	+	-2	+	1
COCCOC(=O)c1c(N)n(CCCN2CCOCC2)c2nc3ccccc3nc12	11	i	92*	2	-1
COc1ccc(NC(=S)NC(=O)c2csnn2)cc1	25	i	2	5	0
CC[n+]1ccccc1/C=C/Nc1ccccc1	-110	+	7	-2	1
COc1cc2ccccc2cc1C(=O)NC(=S)Nc1cccc(C(=O)O)c1	40*	i	-3	-2	1
CSCCC1NC(=O)N(CC(=O)N2CCc3ccccc3C2)C1=O (centres undefined)	7	/	/	/	/
C[C@H](CO)N1C[C@H](C)[C@@H](CN(C)Cc2ccc3c(c2)OCO3)Oc2ccc(NS(C)(=O)=O)cc2C1=O	-5	/	/	/	/
COc1ccc(NS(=O)(=O)c2ccc(NC(=S)NC(=O)c3cccnc3)cc2)nn1	29	i	4	-1	1
CCNC(=O)C1=C(O)c2sccc2N(C)S1(=O)=O	-1	i	37*	2	0
CC(=O)C1=C(O)C(=O)N(c2cccc(C(=O)O)c2)C1c1ccc(F)cc1 (centres undefined)	-12	+	1	?	2
O=C(Nc1ccc(F)cc1)C(NC1CCCCC1)c1ccccc1 (centres undefined)	-2	+	1	2.7*	0
O=C(Nc1ccc(F)cc1)Nc1ccc([N+](=O)[O-])cn1	8	+	6	3.0*	1
Cc1oc(-c2ccccc2)nc1C(=O)O	5	i	0	-4	0
COc1ccc(-c2cccc3c2C2CC3CCN2C(=O)OCc2ccccc2)cc1 (centres undefined)	6	/	/	/	/
O=C(O)c1cc(O)c2c(c1)[C@H]([C@H]1c3cc(C(=O)O)cc(O)c3C(=O)c3c(O[C@@H]4O[C@H](CO)[C@@H](O)[C@H](O)[C@H]4O)cccc31)c1cccc(OC3O[C@H](CO)[C@@H](O)[C@H](O)[C@H]3O)c1C2=O (some centres undefined)	52*	/	/	/	/
CC1CCCN(C(=O)CSc2nnc(-c3ccc(S(=O)(=O)N4CCOCC4)cc3)n2C)C1 (centres undefined)	-8	i	-6	2	0
CCCCCCC(=O)N(O)C1CC(=O)N(c2ccc(C)cc2)C1=O (centres undefined)	44*	i	2	-9	0
Cc1ccc(C(=O)O)cc1-c1ccc(/C=C2/NC(=O)N(c3ccccc3)C2=O)o1	-14	+	10	79*	1
Cc1cc(Sc2ncnc(N)c2[N+](=O)[O-])ncn1	46*	i	-1	3	0
COc1ccc2c3c(cccc13)OC2=O	0	i	/	-4	/
CCCCCOC(=O)Nc1ccc(S(=O)(=O)Nc2cccc([N+](=O)[O-])c2)cc1	3	i	7	4	1
CCCCCCCn1ccc(=N)cc1	-127	+	5	0.6*	0
c1cnc2ccc3ncccc3c2c1	-13	i	-1	11	2
SMILES	MLLE-PAM2 inh	PABP FP inh	eIF4E-4G inh	eIF4H inh	PERK inhibitor
O=c1[nH]c2ccccc2nc1C(F)(F)C(F)F	-13	i	8	-2	1
CNc1ccc(Br)cc(C(=O)/C=C/c2cccc(Cl)c2Cl)c1=O	-120	+	16	81	0
COc1ccc(-c2oc3ccccc3c2C#CC(C)(C)O)cc1	5	/	/	/	/
Cn1ccc(-c2ccccc2)n1	-4	i	-2	-6	1
N#C/C(=C/c1ccc(F)cc1)c1nnc(NC(=O)c2ccccc2)s1	-19	+	-1	88*	-1
CC(=O)c1c(C(=O)O)c2ccccc2[nH]c1=O	-8	i	92*	5	0
COC(=O)CCCC1=CC2=C(c3ccccc3)C(=O)C(C)(OC(=O)C3CCCC3)C(=O)C2=CN1CCCCO (centres undefined)	14	i	2	1	/
Cc1ccc(-n2c(-c3ccc(Cl)cc3Cl)n[nH]c2=S)cc1	1	i	/	-6	/
CCOP(=O)(OCC)C(Nc1ccc(OC)cc1)c1ccco1 (centres undefined)	8	i	-1	-11	0
COc1cc(C2Nc3cccc4cccc(c34)N2)ccc1OC(C)=O	19	+	-12	105*	3
Brc1ccc2nc(-c3ccco3)c(CC3CCCCC3)n2c1	-29	/	/	/	/
COc1ccc(NC(=O)c2ccc3c(=O)n(Cc4ccco4)c(=S)[nH]c3c2)c(OC)c1	-40	+	-4	70*	0
CCN(CC)c1ccc(/C=N/NC(=O)c2cccc(S(=O)(=O)Nc3ccccc3OC)c2)c(O)c1	-75	i	-3	2	-1
CCOC(=O)c1c(/N=C/c2cccc([N+](=O)[O-])c2O)sc(C)c1C	51*	i	1	21	1
COc1ccc(C2=NC(=O)/C(=C\c3cc(OC)c(OC)c(OC)c3)O2)cc1	61*	i	-6	-6	1
CC(=O)Nc1ccc2[nH]c(C)cc(=O)c2c1	-10	i	-5	1	0
Cc1ccc(C)n1-c1cccc(C(=O)Nc2ccccc2)c1	4	i	8	0	0
O=C(N/N=C/c1cccc(Cl)c1)C(c1ccncc1)N1CCOCC1 (centres undefined)	15	i	6	2	2
CC(=O)Nc1cccc(NC(=O)c2cc(-c3ccccn3)nc3ccc(Cl)cc23)c1	-3	+	/	52	/
O=C1C=CC(=O)N1c1ccc(Nc2ccccc2)cc1	41*	/	/	/	/
COc1cc(/C=N/NC(=O)c2cccnc2)cc2c1OCO2	8	i	/	-4	/
COC(=O)c1ccc(C(=O)OC)c(NC(=O)CSCC(=O)O)c1	3	i	2	5	3.1*
C=CCN1C=C2C(=O)C(C)(OC(=O)CCC(=O)OC)C(=O)C(Br)=C2C=C1c1ccc(OC)cc1 (centres undefined)	21	+	-1	95*	/
O=C(Nc1cccc2cccnc12)c1ccc(Br)o1	2	i	2	6	0
O=C(Cc1cccs1)NNC(=O)c1ccc(F)cc1	-9	+	-2	?	0
SMILES	MLLE-PAM2 inh	PABP FP inh	eIF4E-4G inh	eIF4H inh	PERK inhibitor
O=C(C/C=N\OCc1ccc([N+](=O)[O-])cc1)Nc1ccccc1	-3	i	0	-2	1
Cc1ccc(-c2nc3ncccc3o2)cc1NC(=O)c1ccc2c(c1)OCO2	2	/	/	/	/
NS(=O)(=O)c1ccc(-c2ccc(/C=C3\C(=O)Nc4ccccc43)o2)cc1	/	i	/	5	/
C=C1c2nc3ccccc3n2C=C(c2ccc(C)cc2)N1c1ccccc1	22	/	/	/	/
Cc1cccc(NC(=O)CSc2ccc(-c3ccccn3)nn2)c1C	0	i	4	-9	1
COc1ccc(-n2nc3ccc(N)cc3n2)cc1Cl	-8	+	/	55*	/
Cc1ccc(C)c(N2CCN(C(=O)Cc3c(C(=O)O)[nH]c4ccc(Cl)cc34)CC2)c1	5	+	4	?	1
CCN(C(=O)c1ccc(Cl)c(S(=O)(=O)Nc2c(C)n(C)n(-c3ccccc3)c2=O)c1)c1ccccc1	-9	/	/	/	/
O=C(CSc1ncn(-c2ccccc2)n1)c1cccs1	38*	i	-2	-6	0
COc1ccccc1CN(C)C(=O)COC(=O)c1ccc(Cl)nc1	-12	/	/	/	/

Bioassay records: PubChem, several laboratories
